About 6,500 targets were measured; listed, in parts, are those with a hit and a random draw of the rest. About 2% of all pairs of compound and target were hits. Unmarked numbers belong to inactive results.
Compound: COC(=O)C#Cc1ccccc1 [methyl 3-phenylpropiolate]
Experiment: log2 ratio of iodoacetamide-alkyne labeling of the cysteine site, DMSO over compound (competition); higher = stronger covalent engagement of the cysteine by the compound, active = 1 or more
Conditions: 500 µM; treatment time 1 h; system: HEK293T cell lysate
Outline: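 HEK293T lysate (2 mg/mL) was incubated with electrophile (500 µM) or vehicle for 1 h at ambient temperature and then with iodoacetamide alkyne for 1 h. Labelled proteins were clicked to sCIP-TMT reagents, pooled, digested, enriched on streptavidin and measured by Orbitrap Eclipse LC-MS/MS with FAIMS, with FragPipe quantification. The per-cysteine log2 competition ratio is mean control-channel reporter intensity over mean compound-channel reporter intensity. Across three replicates with duplicate channels, cysteines quantified in only one replicate were excluded.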

UniProt P09543, sequence (P09543 whole entry, looked up): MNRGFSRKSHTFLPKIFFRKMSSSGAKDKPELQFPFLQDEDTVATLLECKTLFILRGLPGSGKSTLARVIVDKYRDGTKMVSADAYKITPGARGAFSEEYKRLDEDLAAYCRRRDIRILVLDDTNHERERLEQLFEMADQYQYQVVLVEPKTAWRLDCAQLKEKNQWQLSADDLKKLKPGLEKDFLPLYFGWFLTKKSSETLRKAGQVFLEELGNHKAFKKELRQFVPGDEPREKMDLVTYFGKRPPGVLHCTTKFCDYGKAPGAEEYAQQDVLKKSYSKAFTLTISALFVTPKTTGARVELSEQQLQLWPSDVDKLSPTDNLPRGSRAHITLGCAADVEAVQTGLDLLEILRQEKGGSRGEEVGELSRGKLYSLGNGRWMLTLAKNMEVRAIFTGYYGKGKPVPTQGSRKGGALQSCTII
UniProt P50213, sequence (P50213 whole entry, looked up): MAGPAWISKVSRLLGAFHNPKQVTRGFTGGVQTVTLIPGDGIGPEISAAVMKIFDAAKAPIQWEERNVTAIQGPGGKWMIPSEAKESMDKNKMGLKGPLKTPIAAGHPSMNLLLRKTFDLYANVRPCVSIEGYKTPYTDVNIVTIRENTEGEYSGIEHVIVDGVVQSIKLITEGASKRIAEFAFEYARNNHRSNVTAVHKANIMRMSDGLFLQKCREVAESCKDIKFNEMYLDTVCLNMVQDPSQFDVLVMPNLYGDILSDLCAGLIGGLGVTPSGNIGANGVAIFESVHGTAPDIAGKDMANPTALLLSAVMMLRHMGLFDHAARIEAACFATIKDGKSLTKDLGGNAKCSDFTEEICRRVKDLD
UniProt P38117, sequence (P38117 whole entry, looked up): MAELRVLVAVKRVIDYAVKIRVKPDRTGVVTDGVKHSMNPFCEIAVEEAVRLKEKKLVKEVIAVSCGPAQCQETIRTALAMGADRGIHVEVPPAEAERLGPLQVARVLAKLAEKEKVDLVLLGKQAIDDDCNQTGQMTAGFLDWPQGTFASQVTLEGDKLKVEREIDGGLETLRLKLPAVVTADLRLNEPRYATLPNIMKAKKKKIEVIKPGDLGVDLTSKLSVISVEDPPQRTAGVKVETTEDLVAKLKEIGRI
UniProt P19174, sequence (P19174 whole entry, looked up): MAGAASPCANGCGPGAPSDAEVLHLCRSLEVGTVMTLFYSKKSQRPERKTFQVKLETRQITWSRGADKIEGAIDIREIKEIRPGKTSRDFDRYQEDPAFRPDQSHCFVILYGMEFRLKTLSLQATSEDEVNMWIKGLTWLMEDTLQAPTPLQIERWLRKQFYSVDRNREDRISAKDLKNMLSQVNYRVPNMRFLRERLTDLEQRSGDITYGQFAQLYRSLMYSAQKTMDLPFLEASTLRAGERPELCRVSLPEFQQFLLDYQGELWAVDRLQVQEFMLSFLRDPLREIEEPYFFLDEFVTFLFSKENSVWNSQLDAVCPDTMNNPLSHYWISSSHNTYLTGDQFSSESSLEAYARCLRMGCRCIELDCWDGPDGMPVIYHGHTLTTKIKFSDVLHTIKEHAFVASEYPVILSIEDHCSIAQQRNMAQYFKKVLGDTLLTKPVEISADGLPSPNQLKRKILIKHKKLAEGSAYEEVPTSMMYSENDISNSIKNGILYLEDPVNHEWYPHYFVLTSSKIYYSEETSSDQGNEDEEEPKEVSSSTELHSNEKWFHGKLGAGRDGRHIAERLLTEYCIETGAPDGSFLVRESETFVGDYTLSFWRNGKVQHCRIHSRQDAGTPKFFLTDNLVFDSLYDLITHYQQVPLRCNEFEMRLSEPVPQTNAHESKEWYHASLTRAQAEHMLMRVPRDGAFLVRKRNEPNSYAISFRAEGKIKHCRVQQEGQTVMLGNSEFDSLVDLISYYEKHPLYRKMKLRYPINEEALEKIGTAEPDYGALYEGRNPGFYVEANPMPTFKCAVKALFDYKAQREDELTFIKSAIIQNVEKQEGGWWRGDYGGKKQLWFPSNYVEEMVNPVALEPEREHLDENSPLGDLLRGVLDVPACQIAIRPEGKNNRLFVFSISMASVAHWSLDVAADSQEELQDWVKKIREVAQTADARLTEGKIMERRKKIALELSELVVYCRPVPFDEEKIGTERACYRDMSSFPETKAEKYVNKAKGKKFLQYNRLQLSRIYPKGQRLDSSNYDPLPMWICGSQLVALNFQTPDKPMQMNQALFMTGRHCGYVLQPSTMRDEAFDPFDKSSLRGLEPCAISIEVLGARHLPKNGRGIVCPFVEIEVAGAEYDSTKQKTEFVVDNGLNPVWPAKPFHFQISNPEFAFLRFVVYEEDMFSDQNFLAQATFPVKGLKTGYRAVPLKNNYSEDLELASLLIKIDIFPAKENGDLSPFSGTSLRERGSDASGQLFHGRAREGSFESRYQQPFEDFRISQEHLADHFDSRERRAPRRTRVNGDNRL
UniProt P49589, sequence (P49589 whole entry): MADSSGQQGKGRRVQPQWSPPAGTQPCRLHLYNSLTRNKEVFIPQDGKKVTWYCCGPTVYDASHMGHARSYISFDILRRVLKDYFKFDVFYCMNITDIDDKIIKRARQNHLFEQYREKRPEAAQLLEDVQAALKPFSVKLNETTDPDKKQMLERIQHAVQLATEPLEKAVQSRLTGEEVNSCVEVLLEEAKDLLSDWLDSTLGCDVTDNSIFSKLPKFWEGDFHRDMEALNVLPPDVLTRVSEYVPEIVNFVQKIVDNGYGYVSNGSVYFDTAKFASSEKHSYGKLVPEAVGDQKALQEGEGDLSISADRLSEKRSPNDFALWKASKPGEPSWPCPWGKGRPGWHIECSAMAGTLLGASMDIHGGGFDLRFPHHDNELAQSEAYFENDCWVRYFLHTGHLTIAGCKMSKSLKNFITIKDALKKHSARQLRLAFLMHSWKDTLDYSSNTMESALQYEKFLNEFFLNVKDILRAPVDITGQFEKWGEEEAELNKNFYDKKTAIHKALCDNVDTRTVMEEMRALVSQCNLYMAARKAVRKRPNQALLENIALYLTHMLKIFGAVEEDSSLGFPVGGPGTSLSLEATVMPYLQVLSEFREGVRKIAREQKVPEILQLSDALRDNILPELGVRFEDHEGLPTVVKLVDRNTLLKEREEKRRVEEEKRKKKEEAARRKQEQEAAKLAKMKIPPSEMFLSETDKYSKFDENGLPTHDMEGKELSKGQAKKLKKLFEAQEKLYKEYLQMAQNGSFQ
UniProt P26358, sequence (P26358 whole entry, looked up): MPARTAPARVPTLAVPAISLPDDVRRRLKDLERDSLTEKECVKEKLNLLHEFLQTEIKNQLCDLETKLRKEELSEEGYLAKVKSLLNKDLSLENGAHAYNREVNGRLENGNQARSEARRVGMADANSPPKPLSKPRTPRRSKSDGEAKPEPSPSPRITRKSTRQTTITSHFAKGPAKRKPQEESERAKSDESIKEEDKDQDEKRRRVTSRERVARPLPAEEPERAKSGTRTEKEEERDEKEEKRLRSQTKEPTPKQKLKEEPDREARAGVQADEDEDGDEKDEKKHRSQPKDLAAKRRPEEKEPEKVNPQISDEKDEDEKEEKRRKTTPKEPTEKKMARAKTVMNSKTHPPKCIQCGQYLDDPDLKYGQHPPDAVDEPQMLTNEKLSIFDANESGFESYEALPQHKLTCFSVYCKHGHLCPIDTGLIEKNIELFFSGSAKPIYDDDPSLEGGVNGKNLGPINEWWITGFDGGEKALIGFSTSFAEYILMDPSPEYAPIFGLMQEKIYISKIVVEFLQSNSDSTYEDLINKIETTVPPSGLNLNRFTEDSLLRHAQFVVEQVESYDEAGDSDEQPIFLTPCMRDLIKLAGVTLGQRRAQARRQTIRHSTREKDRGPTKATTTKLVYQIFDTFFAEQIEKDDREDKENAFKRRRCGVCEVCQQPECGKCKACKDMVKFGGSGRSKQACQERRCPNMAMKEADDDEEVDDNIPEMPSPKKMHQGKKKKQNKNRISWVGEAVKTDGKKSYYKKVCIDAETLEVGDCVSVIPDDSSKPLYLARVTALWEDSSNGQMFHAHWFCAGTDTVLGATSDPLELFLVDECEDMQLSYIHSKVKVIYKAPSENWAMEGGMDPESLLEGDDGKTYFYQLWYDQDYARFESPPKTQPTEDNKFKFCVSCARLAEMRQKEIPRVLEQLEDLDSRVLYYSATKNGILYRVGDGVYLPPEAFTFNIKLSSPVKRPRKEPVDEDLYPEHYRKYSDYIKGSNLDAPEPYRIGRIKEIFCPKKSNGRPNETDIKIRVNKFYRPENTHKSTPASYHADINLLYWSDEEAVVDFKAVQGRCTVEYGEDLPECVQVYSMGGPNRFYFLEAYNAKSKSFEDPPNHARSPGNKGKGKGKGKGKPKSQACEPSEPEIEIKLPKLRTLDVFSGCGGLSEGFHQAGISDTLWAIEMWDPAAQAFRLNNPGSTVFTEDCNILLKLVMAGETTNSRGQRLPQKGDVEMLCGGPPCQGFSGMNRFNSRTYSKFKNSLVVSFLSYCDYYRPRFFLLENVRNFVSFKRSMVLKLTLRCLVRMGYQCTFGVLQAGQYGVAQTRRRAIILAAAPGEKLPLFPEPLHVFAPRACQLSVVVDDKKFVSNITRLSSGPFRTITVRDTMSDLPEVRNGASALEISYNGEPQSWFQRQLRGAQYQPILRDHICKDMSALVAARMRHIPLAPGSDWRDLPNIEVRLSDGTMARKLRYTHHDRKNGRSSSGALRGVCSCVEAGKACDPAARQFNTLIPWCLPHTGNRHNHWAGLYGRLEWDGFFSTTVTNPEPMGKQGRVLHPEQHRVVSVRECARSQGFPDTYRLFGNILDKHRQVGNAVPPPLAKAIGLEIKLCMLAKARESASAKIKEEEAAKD
UniProt P51991, sequence (P51991 whole entry, looked up): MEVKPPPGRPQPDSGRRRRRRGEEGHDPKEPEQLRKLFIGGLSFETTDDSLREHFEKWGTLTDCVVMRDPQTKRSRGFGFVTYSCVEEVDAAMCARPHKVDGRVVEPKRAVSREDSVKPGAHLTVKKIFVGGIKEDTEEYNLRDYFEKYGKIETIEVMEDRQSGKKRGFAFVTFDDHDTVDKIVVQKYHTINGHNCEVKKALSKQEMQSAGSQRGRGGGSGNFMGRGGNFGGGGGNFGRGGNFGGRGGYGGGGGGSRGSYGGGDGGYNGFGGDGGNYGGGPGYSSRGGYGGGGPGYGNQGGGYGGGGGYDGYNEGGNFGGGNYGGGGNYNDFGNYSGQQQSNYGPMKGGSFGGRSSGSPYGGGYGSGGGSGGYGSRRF

For RPL27A C144 (UniProt P46776), which “log2 ratio of iodoacetamide-alkyne labeling” value (shortened to “log2 ratio”) is on record?
The value was 0.155.

RANBP2 C82 (UniProt P49792) was tested. Which “log2 ratio” value did it give?
The value was 0.564.

RANGAP1 C303 (UniProt P46060) was tested. Which “log2 ratio” value did it give?
The value was 0.47.

Which “log2 ratio” value does the source give for RPL17 C144 (UniProt P18621) here?
Its value is 0.131.

For UniProt P49753_C401, which “log2 ratio” value is on record?
The value was 0.0763.

For ACAA1 C123 (UniProt P09110), which “log2 ratio” value is on record?
The value was -0.0075.

For RPS3 C97 (UniProt P23396), which “log2 ratio” value is on record?
Its value is 2.45 (active).

CAST C408 (UniProt P20810) was tested. Which “log2 ratio” value did it give?
Its value is 1.01 (active).

For ACADM C156 (UniProt P11310), which “log2 ratio” value is on record?
Its value is 0.666.

CRKL C249 (UniProt P46109) was tested. Which “log2 ratio” value did it give?
Its value is 1.61 (active).

With DNMT1 C1226 (UniProt P26358) as the target, how does the “log2 ratio” value read?
The value was -0.0963.

For PABPC1 C128 (UniProt P11940), which “log2 ratio” value is on record?
The value was -0.0389.

For UniProt P26367_C94, which “log2 ratio” value is on record?
Its value is 0.097.

Which “log2 ratio” value does the source give for HNRNPM C114 (UniProt P52272) here?
The value was -0.0182.

SFPQ C297 (UniProt P23246) was tested. Which “log2 ratio” value did it give?
The value was -0.122.

With CAST C413 (UniProt P20810) as the target, how does the “log2 ratio” value read?
Its value is 0.756.

For UniProt P17812_C218, which “log2 ratio” value is on record?
Its value is -0.193.

For FASN C1992 (UniProt P49327), which “log2 ratio” value is on record?
Its value is 0.0894.

Which “log2 ratio” value does the source give for CNP C111 (UniProt P09543) here?
The value was 0.0267.

With UniProt P14618_C49 as the target, how does the “log2 ratio” value read?
The value was -0.193.

How did the “log2 ratio” value turn out when UniProt P23610_C62 was run?
The value was 0.0767.

For VDAC2 C13 (UniProt P45880), which “log2 ratio” value is on record?
Its value is 1.11 (active).

For CARS C27 (UniProt P49589), which “log2 ratio” value is on record?
The value was 0.454.

SMC2 C585 (UniProt O95347) was tested. Which “log2 ratio” value did it give?
The value was 0.258.

With LMNA C570 (UniProt P02545) as the target, how does the “log2 ratio” value read?
The value was 0.553.

With IDH3A C331 (UniProt P50213) as the target, how does the “log2 ratio” value read?
The value was 0.257.

Which “log2 ratio” value does the source give for HNRNPA3 C196 (UniProt P51991) here?
The value was -0.0216.

OAT C253 (UniProt P04181) was tested. Which “log2 ratio” value did it give?
The value was 0.0787.

Which “log2 ratio” value does the source give for ETFB C71 (UniProt P38117) here?
The value was 0.579.

For UniProt P49840_C398, which “log2 ratio” value is on record?
The value was 0.241.

UniProt P14618_C424 was tested. Which “log2 ratio” value did it give?
Its value is -0.246.

For TXN C35 (UniProt P10599), which “log2 ratio” value is on record?
The value was 1.14 (active).

With ADSL C27 (UniProt P30566) as the target, how does the “log2 ratio” value read?
Its value is 0.0306.

How did the “log2 ratio” value turn out when GYS1 C699 (UniProt P13807) was run?
Its value is 0.526.

PLCG1 C976 (UniProt P19174) was tested. Which “log2 ratio” value did it give?
Its value is 1.9 (active).

Which “log2 ratio” value does the source give for HSP90B1 C645 (UniProt P14625) here?
The value was -0.0466.

With COMT C241 (UniProt P21964) as the target, how does the “log2 ratio” value read?
The value was 0.194.

Source: the supplement of paper PMC11006884
